Test results as given in the supplement of paper PMC6555819.

Columns and labels:
Assay in all cases: PBM binding z-score (relative to random genomic background probes); higher = stronger binding; sequences stand for … in GC…GCGATTGACAGCGTAGAATGAAGG
[1] = system: RARb homodimer (NR concentration 270 nM)
Method in brief: (§1)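 Antibodies against each partner of ligand-free nuclear receptor dimers (one per run) detected binding on custom Agilent 4×180K protein-binding microarrays after 1 h incubation. The double-stranded probes had 34-nt variable regions carrying direct-repeat seeds, single-nucleotide variants, half-site ablations and random human genomic background sequences. Binding z-scores, from regression-normalized fluorescence, use the random background probes as reference.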

[2] = system: RARg:RXRa (NR concentration 270 nM, RXRa partner concentration 90 nM)
Method in brief: as §1

[3] = system: RARg homodimer (NR concentration 270 nM)
Method in brief: as §1

[4] = system: RXRa DBDmut IVT, anti-RXR (DBD mutation: RXRa K156A/R161A, NR concentration 90 nM)
Method in brief: as §1

[5] = system: RXRa homodimer (NR concentration 180 nM)
Method in brief: as §1

[6] = system: THRa:RXRa (NR concentration 90 nM, RXRa partner concentration 90 nM)
Method in brief: as §1

[7] = system: THRa homodimer (NR concentration 90 nM)
Method in brief: as §1

[8] = system: VDR homodimer (NR concentration 270 nM)
Method in brief: as §1

Row | Sequence | PBM binding z-score [1] | PBM binding z-score [2] | PBM binding z-score [3] | PBM binding z-score [4] | PBM binding z-score [5] | PBM binding z-score [6] | PBM binding z-score [7] | PBM binding z-score [8]
1 | TCTAGTTGGTCAAAGGTCACTCACTCGAAATGCG | 4.78 | 6.5 | 6 | 2.11 | 7.54 | 3.86 | 2.1 | 3.03
2 | ATACCAAGGTGAACGTGAGGTCGTTGATACTAAC | 2.68 | 3.63 | 1.98 | 1.19 | 2.68 | 4.11 | 3.14 | 3.61
3 | CGAACTAGGTCATTAACAGGACAGTGAATAGTAA | 2.34 | 4.13 | 4.05 | 2.35 | 2.29 | 2.76 | 0.884 | 1.15
4 | GCTGTTAGGTCAACTGATGGTCAGCTAAAGCTCG | 3.65 | 5.62 | 5.67 | 2.11 | 3.51 | 3.62 | 2.59 | 0.277
5 | CCTTACGGGTCACTGACAGGCTATAGCATTTGGA | 2.85 | 5.13 | 4.79 | 1.86 | 5.2 | 2.41 | -0.00278 | 0.687
6 | CGTCCAAGGTGAGCAGGTCAGTGAAAGCGACGTG | 2.7 | 2.24 | 2.37 | -0.254 | 1.09 | 2 | 0.649 | -0.353
7 | ACTAGCAGGCCAAGTTTGGGGCACTCAAACAAAG | 0.455 | 0.443 | 0.463 | -0.0962 | -0.356 | 0.348 | -0.409 | -0.166
8 | ATCGAAAGGCCGTGAGGTGAGTATACAGAAAGGC | 0.911 | 1.47 | 1.42 | -0.765 | 0.904 | 1.93 | 0.902 | -0.0558
9 | GCTTGTAGATCAAGGTTACGAAAGACTAAGCTAA | 0.837 | 0.713 | 0.558 | 0.173 | 1.09 | 1.81 | 0.263 | -0.274
10 | AGCTCTAGGTAACAAGTTCAGTGAAAGAGAGGAC | 1.92 | 1.12 | 1.23 | 0.916 | 0.551 | 1.49 | 0.681 | 2.64
11 | TAGCCTAGGTCATGGTCCAGTATACCACGCGAAC | 3.04 | 3.96 | 4.28 | 0.681 | 3.51 | 3.39 | 1.75 | 0.777
12 | ACTACTAGTTGACTTAGGGCAACCGATACGACGC | 0.824 | 0.463 | 0.625 | 0.495 | 0.508 | 1.32 | 0.683 | 0.273
13 | CGAACTAGGTCAGAACAGGACAGTGGAGGATGAT | 2.31 | 2.47 | 3.32 | 0.671 | 1.4 | 3.33 | 0.46 | 0.198
14 | ATATGTAGGTTATCGGGTCATTCCGTTTGCGCAT | 3.06 | 3.32 | 2.35 | 1.67 | 3.38 | 3.36 | 2.82 | 3.21
15 | GTACCTAGGTGAATAGGTCGTTGATGAGTAGGCG | 1.12 | 1.85 | 0.79 | -0.37 | 1.24 | 1.08 | -0.182 | 0.0472
16 | CGAACTAGGTCAGAACAGGACAATGAAGGATGAT | 2.03 | 2.55 | 3.32 | 0.605 | 1.37 | 3.62 | 0.458 | 0.155
17 | TATACAGGGTCAACGGCCAGAGTACGAATGTCGA | 3.43 | 5.83 | 5.47 | 2.75 | 6.28 | 3.46 | 1.05 | 2.95
18 | CCTAGCAGGCCAGGGTCACTCTAGCATTTCGCTT | 2.58 | 2.69 | 2.31 | 0.701 | 2.88 | 2.56 | 0.876 | 1.14
19 | ATCTCTAGGTAACCAAGTTCAGTGAATGCCGAAC | 1.52 | 0.894 | 0.853 | 0.991 | 0.572 | 1.6 | 0.96 | 2.99

Row | Sequence | PBM binding z-score [1] | PBM binding z-score [2] | PBM binding z-score [3] | PBM binding z-score [4] | PBM binding z-score [5] | PBM binding z-score [6] | PBM binding z-score [7] | PBM binding z-score [8]
20 | TAATATAGGTAATACAGGTGAAAGTCGGCATCTA | 0.493 | 0.614 | 0.786 | 0.247 | 0.906 | 0.893 | 0.26 | 0.35
21 | CCTAGCAGGCCAGGGTCCCTCAAGCATTTCGCTT | -0.427 | -0.683 | -0.827 | -1.15 | -0.657 | -0.281 | -0.649 | -0.542
22 | GTAACGAGGGCAAGTTGATAGCAGAGTTTGATGG | 1.71 | 1.66 | 1.86 | 2.07 | 0.851 | 1.36 | 0.0846 | 2.23
23 | AGAATGAGGTTATGAAGATCAGGGAATTGCGGTC | 1.07 | 1.45 | 1.06 | 1.05 | 2.45 | 2.35 | 0.96 | 0.716
24 | TCTATTAGTTGAAGGGCAACCGACGAGTCCGTTT | 1.41 | 0.635 | 0.786 | 1.57 | 0.701 | 0.419 | 0.09 | 1.87
25 | CAGACTGGGGCAAGGTTACCATAACGCACAGCCA | 1.35 | 1.16 | 1.52 | -0.141 | 1.34 | 1.41 | 0.328 | 0.0721
26 | TAGCCTTGGTCATTGGGCCAGTATAGTACGCATC | 0.501 | 0.238 | 0.477 | -0.637 | 0.0749 | -0.206 | -0.231 | -0.72
27 | GCGACTGGGGCAAAGCAGGTTACCGTAAGGTTGG | 1.14 | 0.477 | 0.183 | -0.47 | 0.234 | 3.15 | -0.142 | -0.434
28 | TCGAGTAGGTTAGGGGCATTCTGAATGGCGTCGA | 0.656 | 0.0827 | 0.00279 | 0.628 | 0.386 | 0.627 | -0.0336 | 0.572
29 | AATATTAGTTGAGACGAGGGCAACCGATAGGTTG | 1.28 | 0.902 | 0.922 | 0.47 | 0.883 | 2.64 | 0.504 | 1.73
30 | TCTCGGAGGACACGAAAGGTCGGAGCTCGACATC | 2.87 | 2.45 | 2.91 | 1.02 | 1.66 | 2.7 | 0.464 | 0.287
31 | TAGCCTAGGTCATGGGCCCGTATACCACGCGAAC | 2.95 | 4.3 | 4.56 | -0.133 | 3.53 | 3.13 | 1.76 | 0.701
32 | GCTTGTAGATCAAGGTTAAGAAGGACTAAGCTAA | 0.182 | 0.382 | 0.268 | -0.0285 | 0.716 | 1.18 | -0.165 | -0.0273
33 | TAGCCTAGGTCAGTCAGGGGCCAGTATAGAAAGC | 2.81 | 4.53 | 3.75 | -0.63 | 1.18 | 1.86 | 0.122 | 0.0513
34 | CGAACTAGGTCAGATCAGGACAGTGAAGGATGAT | 2.33 | 2.68 | 4.03 | 0.645 | 1.52 | 4.73 | 1.25 | -0.038
35 | CCGGCTAGGTCATGGTCAGCTAATCTACAGTATG | 3.33 | 4.11 | 4.99 | 1.48 | 3.01 | 2.99 | 1.57 | 0.619
36 | TCATATAGGTACAGGTGAAAGTCGAACGATATGA | 0.469 | 0.866 | 0.834 | 0.797 | 1.07 | 0.566 | -0.52 | 0.343
37 | ATCGAAAGGCCGACGAGGTGAGTATACACCGTTT | 0.596 | 0.783 | 1.08 | -0.604 | 0.344 | 1.5 | 0.378 | -0.425
38 | CAAACTAGGTAAAGAGGTCAAAGTCCGCTTCCCG | 4.1 | 5.02 | 4 | 2.13 | 5.62 | 3.75 | 1.47 | 4.05
